The text below walks through data of ChEMBL document CHEMBL5606460, “ASAP - DENV-2 NS2B-NS3 protease fluorescence single point” (2024).

The target of the assay is Genome polyprotein (dengue virus type 2) (UniProt P29990).
Where [1] appears, read: Thailand/16681/1984, Concentration 25.0 uM, Number of replicates 1.0.

About 110 (5.5%) of roughly 2,000 compounds showed an effect of 50% or more. This excerpt belongs to a sample that is enriched for strong results.

Usually inhibition stands for the drop in the measured response relative to a control, in per cent.

For `CNC(=O)c1cc(Cl)ccc1NS(=O)(=O)c1ccc(C(=O)N(C)C)cc1`, the inhibition is -0.006% (Thailand/16681/1984, Concentration 49.5 uM, Number of replicates 2.0, Standard deviation 0.43931539952348436 %); 1.16% (Thailand/16681/1984, Concentration 99.01 uM, Number of replicates 2.0, Standard deviation 1.0448066347124485 %); 5.4% (Thailand/16681/1984, Concentration 198.0 uM, Number of replicates 2.0, Standard deviation 2.436767925477247 %).

Regarding `O=Cc1ccc(N2CCC(C(=O)N3CCN(c4ccc(F)cc4F)CC3)CC2)cc1`, the inhibition under setting [1] turned out to be 11.4%.

As to `CC[C@H]1CCN(C(=O)c2cc(Cl)ccc2NS(=O)(=O)c2ccc(Oc3ccccc3Cl)cc2)C1`, the inhibition is 46.7% (Thailand/16681/1984, Concentration 49.5 uM, Number of replicates 2.0, Standard deviation 0.47789805764320614 %); 61.8% (Thailand/16681/1984, Concentration 99.01 uM, Number of replicates 2.0, Standard deviation 0.11836183761011393 %); 73.4% (Thailand/16681/1984, Concentration 198.0 uM, Number of replicates 2.0, Standard deviation 0.034704726588234404 %).

Turning to `O=C(c1cc(Cl)ccc1NS(=O)(=O)c1ccc(Oc2ccccc2Cl)cc1)N1CCC[C@@H]1CO`, the inhibition worked out at 17.2% (Thailand/16681/1984, Concentration 49.5 uM, Number of replicates 2.0, Standard deviation 0.383564644131335 %); 85.5% (Thailand/16681/1984, Concentration 99.01 uM, Number of replicates 2.0, Standard deviation 0.18466388793957156 %); 93.6% (Thailand/16681/1984, Concentration 198.0 uM, Number of replicates 2.0, Standard deviation 0.022248141217142654 %).

For `CNC(=O)[C@H]1CCN(S(=O)(=O)c2ccc(Oc3ccccc3Cl)cc2)C1`, the inhibition (Thailand/16681/1984, Concentration 49.5 uM, Number of replicates 2.0, Standard deviation 0.2326651022960228 %) is -2.7%; the inhibition (Thailand/16681/1984, Concentration 99.01 uM, Number of replicates 2.0, Standard deviation 1.0727392899756494 %) is -1.81%; the inhibition (Thailand/16681/1984, Concentration 198.0 uM, Number of replicates 2.0, Standard deviation 0.8124211767562954 %) stood at 0.204%.

Regarding `CNC(=O)C[C@H]1CCCN1S(=O)(=O)c1ccc(Oc2ccccc2Cl)cc1`, the inhibition was -0.145% (Thailand/16681/1984, Concentration 49.5 uM, Number of replicates 2.0, Standard deviation 0.32757728686835763 %); 1.46% (Thailand/16681/1984, Concentration 99.01 uM, Number of replicates 2.0, Standard deviation 1.5700018436077314 %); 3.55% (Thailand/16681/1984, Concentration 198.0 uM, Number of replicates 2.0, Standard deviation 0.26515981673573996 %).

On to `CNC(=O)C[C@H]1CCCCN1S(=O)(=O)c1ccc(Oc2ccccc2Cl)cc1`, for which the inhibition is -1.92% (Thailand/16681/1984, Concentration 49.5 uM, Number of replicates 2.0, Standard deviation 0.6403061336392061 %); -0.478% (Thailand/16681/1984, Concentration 99.01 uM, Number of replicates 2.0, Standard deviation 0.5926288072768489 %); 1.47% (Thailand/16681/1984, Concentration 198.0 uM, Number of replicates 2.0, Standard deviation 0.4290957159902598 %).

As for `CNC(=O)[C@H]1CCCN(S(=O)(=O)c2ccc(Oc3ccccc3Cl)cc2)C1`, the inhibition (Thailand/16681/1984, Concentration 49.5 uM, Number of replicates 2.0, Standard deviation 1.3425926640552597 %) is -1.55%; the inhibition (Thailand/16681/1984, Concentration 99.01 uM, Number of replicates 2.0, Standard deviation 1.1232771440198652 %) came out at 0.94%; the inhibition (Thailand/16681/1984, Concentration 198.0 uM, Number of replicates 2.0, Standard deviation 1.8999403128335026 %) was 2.72%.

`O=C(c1cc(Cl)ccc1NS(=O)(=O)c1ccc(Oc2ccccc2Cl)cc1)N1CC[C@H](CO)C1`: the inhibition by setting is: (Thailand/16681/1984, Concentration 49.5 uM, Number of replicates 2.0, Standard deviation 1.1631525408138252 %) 2.87%; (Thailand/16681/1984, Concentration 99.01 uM, Number of replicates 2.0, Standard deviation 1.2459174873464263 %) 43.6%; (Thailand/16681/1984, Concentration 198.0 uM, Number of replicates 2.0, Standard deviation 0.07742612093802895 %) 97.8%.

For `O=Cc1ccc(N2CCC(C(=O)Nc3c(F)cc(F)cc3[N+](=O)[O-])CC2)cc1`, the inhibition under setting [1] stood at 15.2%.

Consider `Cc1cc(C(N)=O)c2cccc(Cl)c2n1`, for which the inhibition is, setting by setting: (Thailand/16681/1984, Concentration 49.95 uM, Number of replicates 2.0, Standard deviation 7.126306314460823 %) -2.36%; (Thailand/16681/1984, Concentration 99.9 uM, Number of replicates 2.0, Standard deviation 6.288884680839078 %) 0.295%.

Take `O=Cc1ccc(N2CCC(C(=O)N3CCN(C(=O)OCc4ccccc4)CC3)CC2)cc1`: under setting [1], the inhibition worked out at 11.5%.

With `CC(C)COc1ccc(CNC(=O)C2CCN(c3ccc(C=O)cc3)CC2)cc1`, the inhibition under setting [1] was 2.46%.

Take `COC(=O)c1c[nH]c(-c2ccccc2C(=O)Nc2cnn(C)c2)c1`: the inhibition is, setting by setting: (Thailand/16681/1984, Concentration 49.5 uM, Number of replicates 2.0, Standard deviation 4.6959836114984075 %) -3.99%; (Thailand/16681/1984, Concentration 99.01 uM, Number of replicates 2.0, Standard deviation 3.634509710514387 %) -4.57%; (Thailand/16681/1984, Concentration 198.0 uM, Number of replicates 2.0, Standard deviation 4.5675250537856 %) -3.67%.

As to `CCCN(C[C@H](O)COc1ccccc1C(=O)CCc1ccccc1)C(=O)C1CCN(c2ccc(C=O)cc2)CC1`, the inhibition under setting [1] was determined as 15.7%.

With `Cc1cc(CO)c2cccc(Cc3ccccc3C(=O)N3CCC(CN)CC3)c2n1`, the inhibition (Thailand/16681/1984, Concentration 49.95 uM, Number of replicates 2.0, Standard deviation 7.669453256982897 %) came out at 67% and the inhibition (Thailand/16681/1984, Concentration 99.9 uM, Number of replicates 2.0, Standard deviation 4.997502207892192 %) stood at 86.3%.

As to `Cc1cc(CO)c2cccc(Cc3ccccc3C(=O)N3CC[C@@H](CO)C3)c2n1`, the inhibition runs as follows: (Thailand/16681/1984, Concentration 49.95 uM, Number of replicates 2.0, Standard deviation 0.1537915321395842 %) -0.863%; (Thailand/16681/1984, Concentration 99.9 uM, Number of replicates 2.0, Standard deviation 0.5490500301245094 %) 3.93%.

As for `Cc1cc(CO)c2cccc(Cc3cccc(C(=O)N4CC[C@@H](CO)C4)c3)c2n1`, the inhibition stood at 1.42% (Thailand/16681/1984, Concentration 49.95 uM, Number of replicates 2.0, Standard deviation 1.5846275376108605 %) and 23.4% (Thailand/16681/1984, Concentration 99.9 uM, Number of replicates 2.0, Standard deviation 0.9371220268229934 %).

For the compound `Cc1cc(CO)c2cccc(Cc3cccc(C(=O)N4CCC(CN)CC4)c3)c2n1`, the inhibition (Thailand/16681/1984, Concentration 49.95 uM, Number of replicates 2.0, Standard deviation 0.03521723226612688 %) stood at 98.6% and the inhibition (Thailand/16681/1984, Concentration 99.9 uM, Number of replicates 2.0, Standard deviation 0.007908771829372243 %) was 98.5%.

As for `Cc1cc(CO)c2cccc(Cc3ccccc3C(=O)N3CCC(C(=O)O)CC3)c2n1`, the inhibition (Thailand/16681/1984, Concentration 49.95 uM, Number of replicates 2.0, Standard deviation 0.622352552136526 %) amounted to 0.457% and the inhibition (Thailand/16681/1984, Concentration 99.9 uM, Number of replicates 2.0, Standard deviation 0.7955477281018075 %) amounted to 4.68%.

On to `Cc1cc(CO)c2cccc(Cc3cccc(C(=O)N4CCC(C(=O)O)CC4)c3)c2n1`, for which the inhibition is -0.531% (Thailand/16681/1984, Concentration 49.95 uM, Number of replicates 2.0, Standard deviation 0.11067239798039237 %) and 2.3% (Thailand/16681/1984, Concentration 99.9 uM, Number of replicates 2.0, Standard deviation 0.04599367566818035 %).
